The source of these data is PubChem BioAssay (NCI).

Among the test systems are HCT-15 colon; HT29 colon; SNB-75 CNS; SNB-19 CNS; U251 CNS; PC-3 prostate; SK-MEL-5 melanoma; UACC-62 melanoma; LOX IMVI melanoma; SK-MEL-28 melanoma; SK-MEL-2 melanoma; EKVX NSCLC; UO-31 renal; TK-10 renal; ACHN renal; CAKI-1 renal; A498 renal; CCRF-CEM leukemia; SN12C renal; MOLT-4 leukemia.
What all share (assay): NCI-60 one-dose screen, 48 h (100 = growth as untreated, 0 = no growth, -100 = all killed)
Holding throughout (conditions): 10 µM unless noted

This is part of a sample that, as a whole, favours compounds with a hit. Of some 83,000 tested, about 20% had one in any assay.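 Values shown are percent growth following 48 h exposure of cells in 96-well plates to a single concentration of compound; below 10 was considered active.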 Unmarked numbers belong to inactive results. Activity calls are given as the source filed them.

As for `COc1cc(NCCCN(CC(C)C)C2CCCC2)c2ncccc2c1`, the growth in the test on HCT-15 colon was 63.6%; in the test with HT29 colon, 71.8%; in the test with SNB-75 CNS it was 71%; with SNB-19 CNS, 84.6%; in the test with U251 CNS, 76.6%; in the test with PC-3 prostate it was 59.4%. Further, the growth with SK-MEL-5 melanoma is 72.2%; in the test with UACC-62 melanoma it was 73.6%; in the test with LOX IMVI melanoma, 58.7%; in the test with SK-MEL-28 melanoma, 71.2%; in the test with SK-MEL-2 melanoma, 100%; with EKVX NSCLC, 89.9%. The growth is 51% in the test on UO-31 renal; 93.6% in the test with TK-10 renal; 41.7% in the test with ACHN renal; 76% in the test with CAKI-1 renal; 37.1% in the test on A498 renal; 54.1% with CCRF-CEM leukemia.

`COc1ccc(CC(C)=C(c2ccc(OCCN(C)C)cc2)c2ccc(OCCN(C)C)cc2)cc1`: the growth in the test with HCT-15 colon was 62.8%; in the test on HT29 colon, 39%; in the test on SNB-75 CNS it was 81.6%; in the test on SNB-19 CNS, 80.1%; in the test on U251 CNS, 55.3%; in the test on PC-3 prostate, 70.8%. The growth in the test with SK-MEL-5 melanoma is 84.2%; in the test with UACC-62 melanoma, 39.1%; in the test with LOX IMVI melanoma, 71.5%; in the test with SK-MEL-28 melanoma, 71.5%; in the test on SK-MEL-2 melanoma, 108%; in the test on EKVX NSCLC it was 88.5%. Besides, the growth in the test on SN12C renal was 75.2%; in the test on UO-31 renal, 60.6%; in the test on ACHN renal it was 98%; in the test on CAKI-1 renal it was 84%; with CCRF-CEM leukemia, 17.1%; with MOLT-4 leukemia, 64.6%.

In the case of `COc1cc(Nc2cc(O)c3c(=O)cc(-c4ccccc4)oc3c2)cc(OC)c1`, the growth in the test on HCT-15 colon is 25%; in the test on HT29 colon, 3.58% (active); with SNB-75 CNS, -9.05% (active); in the test with SNB-19 CNS, 43.1%; in the test on U251 CNS, 22.8%; with PC-3 prostate, 27.8%. Moreover, the growth is 28.6% in the test with SK-MEL-5 melanoma; 42.5% with UACC-62 melanoma; 41.7% with LOX IMVI melanoma; 68.5% in the test on SK-MEL-28 melanoma; 13.2% with SK-MEL-2 melanoma; 38.2% in the test on EKVX NSCLC. In addition, the growth with UO-31 renal is 40.3%; in the test with TK-10 renal, 44%; in the test on ACHN renal it was 48.3%; with CAKI-1 renal, 47.2%; in the test with A498 renal, -4.73% (active); in the test with CCRF-CEM leukemia, 10.8%. The growth in the test with MOLT-4 leukemia was 24.6%.

`C#CC(=O)Nc1cccc(Nc2nc3c(c(NCc4ccccc4)n2)CCCC3)c1`: the growth in the test on HCT-15 colon was -64.8% (active); in the test on HT29 colon it was -29.1% (active); in the test with SNB-75 CNS it was -29.3% (active); with SNB-19 CNS it was -79.4% (active); in the test with U251 CNS it was -86.8% (active); in the test on PC-3 prostate, -66.2% (active). Also, the growth is -89.2% (active) in the test on SK-MEL-5 melanoma; -77.9% (active) with UACC-62 melanoma; -87.2% (active) in the test on LOX IMVI melanoma; -84.6% (active) in the test with SK-MEL-28 melanoma; -69.1% (active) with SK-MEL-2 melanoma; -62.3% (active) in the test on EKVX NSCLC. Further, the growth in the test with UO-31 renal was -91.6% (active); in the test with TK-10 renal it was -97.2% (active); in the test on ACHN renal it was -93.5% (active); in the test with CAKI-1 renal, -85.4% (active); in the test with CCRF-CEM leukemia, -8.54% (active); in the test with MOLT-4 leukemia it was -24.9% (active).

Regarding `CCCCCOc1ccc(/C=N/Nc2cc(C)nc3ccc(Br)cc23)cc1`, the growth in the test on HCT-15 colon is -91.4% (active); in the test with HT29 colon it was 4.52% (active); with SNB-75 CNS, 85.5%; in the test with SNB-19 CNS, 43.2%; in the test with U251 CNS, -65% (active); in the test on PC-3 prostate it was 27.3%. Further, the growth in the test with SK-MEL-5 melanoma was 89.1%; in the test with UACC-62 melanoma, 93.2%; in the test on LOX IMVI melanoma, -92.9% (active); in the test with SK-MEL-28 melanoma it was -74.3% (active); in the test on SK-MEL-2 melanoma, 105%; with EKVX NSCLC, 76.3%. Moreover, the growth in the test with SN12C renal was -88.8% (active); in the test with UO-31 renal, -94.1% (active); with ACHN renal, -26.2% (active); in the test on CAKI-1 renal, 43.6%; in the test with CCRF-CEM leukemia, 3.51% (active); with MOLT-4 leukemia it was -21.8% (active).

In the case of `COc1cc2nc(-c3ccc(C(F)(F)F)cc3)cc(OCCCN3CCC(O)CC3)c2cc1OC`, the growth in the test on HCT-15 colon is 9.78% (active); with HT29 colon, 9.01% (active); in the test on SNB-75 CNS, -7.26% (active); in the test on SNB-19 CNS it was 62%; in the test on U251 CNS, 46.3%; with PC-3 prostate it was 40.6%. In addition, the growth was -56.3% (active) with SK-MEL-5 melanoma; -31.3% (active) with UACC-62 melanoma; -74.4% (active) in the test on LOX IMVI melanoma; 62.7% in the test on SK-MEL-28 melanoma; 47.6% in the test with SK-MEL-2 melanoma; 59.8% in the test on EKVX NSCLC. The growth is 37.4% in the test with SN12C renal; 24.2% in the test on UO-31 renal; 31.2% in the test on ACHN renal; -6.95% (active) in the test on CAKI-1 renal; 34.2% in the test on CCRF-CEM leukemia; 35.3% in the test with MOLT-4 leukemia.

In the case of `CCCCCCOc1ccc(C(=N)N(CCCC)CCCC)c2ccccc12`, the growth is -82.1% (active) with HCT-15 colon; -83.2% (active) in the test with HT29 colon; -98.9% (active) with SNB-75 CNS; -88.9% (active) in the test on SNB-19 CNS; -77.7% (active) in the test with U251 CNS; -84.2% (active) in the test on PC-3 prostate. Besides, the growth with SK-MEL-5 melanoma was -99.3% (active); with UACC-62 melanoma it was -86% (active); in the test on LOX IMVI melanoma, -92.6% (active); in the test with SK-MEL-28 melanoma, -94.3% (active); in the test with SK-MEL-2 melanoma it was -85.6% (active); in the test with EKVX NSCLC, -75.4% (active). The growth is -93.9% (active) in the test with UO-31 renal; -92.4% (active) in the test with TK-10 renal; -92% (active) with ACHN renal; -83.7% (active) in the test on CAKI-1 renal; -12.8% (active) with CCRF-CEM leukemia; -38.4% (active) in the test with MOLT-4 leukemia.

On to `Cc1ccc(-c2c(Br)c(OC(=O)CO[C@@H]3C[C@H](C)CC[C@H]3C(C)C)c(-c3ccc(C)cc3C)c(Br)c2OC(=O)CO[C@H]2C[C@@H](C)CC[C@@H]2C(C)C)c(C)c1`, for which the growth in the test with HCT-15 colon was 99.6%; with HT29 colon, 103%; in the test on SNB-75 CNS, 85.6%; in the test with SNB-19 CNS, 101%; in the test on U251 CNS, 99.1%; in the test with PC-3 prostate, 92.8%. Besides, the growth was 55.3% in the test on SK-MEL-5 melanoma; 102% in the test on UACC-62 melanoma; 94.4% in the test with LOX IMVI melanoma; 108% with SK-MEL-28 melanoma; 90.2% with SK-MEL-2 melanoma; 101% in the test on EKVX NSCLC. The growth was 98.9% in the test with SN12C renal; 87% with UO-31 renal; 104% in the test on ACHN renal; 97% with CAKI-1 renal; 96.1% in the test with A498 renal; 90% in the test with CCRF-CEM leukemia. In the test with MOLT-4 leukemia, the growth was 97.6%.

Regarding `COc1cc(-c2nc3occn3c2-c2ccnc(NCCNS(=O)(=O)c3ccc(Cl)cc3)n2)ccc1F`, the growth with HCT-15 colon is 74.7%; in the test on HT29 colon, 53.1%; in the test with SNB-75 CNS, 69.1%; in the test with SNB-19 CNS, 91.6%; in the test on U251 CNS, 90%; in the test with PC-3 prostate, 56.4%. The growth was 66.1% in the test with SK-MEL-5 melanoma; 57.1% in the test with UACC-62 melanoma; 81.9% in the test on LOX IMVI melanoma; 102% in the test on SK-MEL-28 melanoma; 71.9% with SK-MEL-2 melanoma; 78.1% in the test with EKVX NSCLC. The growth is 71.5% in the test on SN12C renal; 36.4% in the test with UO-31 renal; 77.7% with ACHN renal; 60.9% in the test with CAKI-1 renal; 62.3% in the test with A498 renal; 60.9% in the test with CCRF-CEM leukemia. Further, in the test with MOLT-4 leukemia, the growth was 54%.
